Assay results from PubChem BioAssay AID1672 (Johns Hopkins Ion Channel Center, 2009).
Out of some 310,000 compounds screened, about 2,600 (0.84%) were called active. The sample holds actives, similar compounds and a random draw of the others, so the mix is not that of the screen. Unmarked numbers belong to inactive results.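 The calls were made as follows: active = fluorescence ratio B-score at or below minus 3 SD of library scores, with starting-brightness B-score within 2 SD (cut at about -4.2 in these data); inactive = the rest.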

biological target: Inward rectifier potassium channel 2 (Mus musculus) (UniProt P35561); assay: blocks the mouse Kir2.1 inward-rectifier potassium channel (AID 1672); conditions: HEK293-Kir2.1, FluxOR thallium flux fluorescence; at 10 µM; stronger effect = lower value;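 also: channel flux triggered by added potassium and thallium sulfate stimulus; B-score of peak minus minimum fluorescence over baseline after thallium stimulus; more negative B-score means stronger Kir2.1 block with less thallium influx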
Sequence (P35561 whole entry, looked up): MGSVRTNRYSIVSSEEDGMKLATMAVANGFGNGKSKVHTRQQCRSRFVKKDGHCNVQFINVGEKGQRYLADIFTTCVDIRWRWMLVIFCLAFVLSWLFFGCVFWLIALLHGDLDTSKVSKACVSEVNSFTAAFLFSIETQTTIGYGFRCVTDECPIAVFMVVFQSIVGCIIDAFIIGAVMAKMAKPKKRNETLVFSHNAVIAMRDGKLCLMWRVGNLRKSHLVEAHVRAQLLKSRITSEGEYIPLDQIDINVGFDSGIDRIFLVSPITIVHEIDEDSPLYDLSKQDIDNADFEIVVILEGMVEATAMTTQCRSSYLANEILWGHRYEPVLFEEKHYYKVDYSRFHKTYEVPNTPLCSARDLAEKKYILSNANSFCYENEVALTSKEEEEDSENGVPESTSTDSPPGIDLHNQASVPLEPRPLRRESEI

Structure (SMILES)	B-score
CCOC(=O)N1CCN(C(=O)c2ccccc2SCC(=O)NCC2CCCCC2)CC1	-1.08
S=C(Nc1ccc(Br)cc1Cl)NC1CCN(Cc2ccccc2)CC1	-0.65
COc1ccccc1NC(=O)Nc1nc(CC(=O)Nc2ccccc2F)cs1	-0.89
COc1ccc(NC(=O)CN(C)C(=O)c2ccc(NC3CC3)c([N+](=O)[O-])c2)cc1	0.91
Cc1ccc(NC(=S)N(CCN2CCCCC2)Cc2ccco2)cc1C	-0.41
Cc1c(C)n2c(SCC(=O)NC3CCCC3)nnc2[nH]c1=O	0.79
COc1ccc(C(C#N)(CC(=O)O)c2cnccn2)cc1OC (stereo unspecified)	-2.49
Cc1ccc(-c2cc(C(=O)NC3CCN(Cc4ccccc4)CC3)c3ccccc3n2)cc1	0
Cc1ccc2nc(C)c3c(c2c1)N(c1ccccc1)CC3	-13.2 (active)
CCOC(=O)c1c(C)oc2cc(Sc3ccccc3)c(O)c(O)c12	1.87
Cc1ccc(NC(=O)C2CC(=O)N(c3ccc4c(c3)OCCO4)C2)cc1S(=O)(=O)N1CCCCCC1 (stereo unspecified)	-0.57
Cc1cccc(C(=O)NCC(=O)OCC(=O)N2CC3(C)CC2CC(C)(C)C3)c1 (stereo unspecified)	1.23
CCCOc1ccc(Cn2ccnc2)cc1[N+](=O)[O-]	-0.79
Cc1ccc(N2CC(C(=O)N3CCC4(CC3)CC(=O)c3ccccc3O4)CC2=O)cc1C (stereo unspecified)	0.05
Cc1ccc(-c2nn(-c3ccccc3)cc2/C=C2\SC(=S)N(CCCCCC(=O)O)C2=O)o1	-6 (active)
C=CCOc1ccc(/C=C/C(=O)OC(C)C(=O)Nc2ccc(NC(C)=O)cc2)cc1 (stereo unspecified)	1.98
Cc1ccc2nc(Nc3ccccc3)cc(C)c2c1	1.96
COc1ccccc1NC(=O)COC(=O)c1ccccc1SCC(=O)N1CCCC1	1.77
COc1ccc(NC(=O)c2cc(-c3ccc(C)cc3)on2)cc1	0.92
COc1ccc(S(=O)(=O)NCc2cccnc2)cc1NC(=O)c1ccc(C)cc1	-1.69
Cc1ccc(C)c(CN2CCC(CNC(=O)Nc3ccc(C)c(F)c3)CC2)c1	-0.54
CCOc1ccccc1OCC(=O)Nc1ccccc1C(=O)NC1CC1	-2.1
CCn1cc(CCC(=O)NCc2ccc(F)cc2)c2ccccc21	-6.18 (active)
O=C(NC1CCCC1)C1CCN(C(=O)Nc2cccc(Cl)c2)CC1	-1.63

Structure (SMILES)	B-score
COc1ccccc1CC(=O)NCCc1c[nH]c2ccccc12	-0.19
CCCCOC(=O)Cn1c(=O)n(CC(=O)OCCCC)c2cc(C)ccc21	-7 (active)
CC(C)Nc1nnc(SC(C)C(=O)N(C)C2CCCCC2)s1 (stereo unspecified)	1.34
COc1ccc(NC(=O)CSc2nnc(Cc3ccccc3)c(=O)n2N)cc1	-1.28
COc1c(C=O)c(CCN(C)C(=O)c2ccc(F)cc2)cc2c1OCO2	-4.35 (active)
O=C(c1ccc(NS(=O)(=O)c2ccc3[nH]c(=O)[nH]c3c2)cc1)N1CCCCC1	-0.24
Cc1ccc2c(C)c(C(=O)N3CCN(c4ccncc4)CC3)oc2c1C	-0.57
O=C(CSc1nc2ccccc2c(=O)n1CCCO)N1CCc2ccccc21	0.73
C[C@H](NC(=O)OC(C)(C)C)c1nnc(SCC(N)=O)o1	-0.34
c1ccc(-c2ccc(OCCN3CCOCC3)cc2)cc1	-0.1
COc1ccc(-c2csc3ncnc(N4CCN(S(=O)(=O)c5cccc(F)c5)CC4)c23)cc1	0.02
Cc1nnc(SCc2ccc(C(=O)c3ccc(Cl)cc3)o2)n1-c1ccccc1	-6.19 (active)
CN(CC#CCC(c1ccccc1)c1ccccc1)C(C)(C)C	-5.14 (active)
COc1cccc(CN(C)CC(O)COC(c2ccccc2)c2ccccc2C)c1 (stereo unspecified)	-9.28 (active)
Clc1c(OCCCn2ccnc2)ccc2ccccc12	-7.14 (active)
Cc1ccc(CN2CCN(c3ccccc3Cl)CC2)o1	-1.98
CN(N)c1nc(N2CCCC2)nc(N2CCCC2)n1	0.28
CCCCn1c(N)c(N(CC(C)C)C(=O)c2cccc(S(=O)(=O)N3CCN(C(C)=O)CC3)c2)c(=O)[nH]c1=O	-1.82
CCOC(=O)C1Nc2ccc(C(F)(F)F)cc2C2C=CCC12 (stereo unspecified)	1.69
O=C(Nc1cccc(-c2cscn2)c1)C1CCN(Cc2ccsc2)CC1	-7.36 (active)
CCn1c2ccccc2c2cc(NC(=O)CNC)ccc21	-5.93 (active)
COCCNC(=S)N(Cc1cccnc1)Cc1ccc(OC)c(OC)c1	-0.71
CCCCN(C(=O)c1ccc(C)o1)c1c(N)n(CCCC)c(=O)[nH]c1=O	1.81
COc1cc(-c2nnc(NC(=O)C3=COCCO3)o2)cc(OC)c1OC	0.99

Structure (SMILES)	B-score
Cc1[nH][nH]c(=O)c1C(c1ccc(-c2ccc(Cl)cc2)o1)c1c(C)[nH][nH]c1=O	-9.44 (active)
O=S(=O)(ON(c1ccccc1)S(=O)(=O)c1ccccc1)c1ccccc1	-1.37
N=c1n(CCc2ccccc2)c2ccccc2n1Cc1ccccc1F	-8.75 (active)
CC(C)(C)Oc1ccccc1Nc1nc(NCCO)nc(N2CCCC2)n1	0.89
COc1ccccc1CNS(=O)(=O)c1ccc2c(c1)NC(=O)CS2	-3.14
Cc1ccc2nc(SCC(=O)N3CCN(c4ccccc4)CC3)nc(=O)n2c1	-0.66
COc1ccccc1S(=O)(=O)c1c(C)cc(C)[nH]c1=O	-1.21
CCOC(=O)c1cc(C(C)C)sc1NC(=O)COC(=O)c1nccnc1N	-0.16
CCCc1nc(SCC(=O)Nc2ccc(S(=O)(=O)N(C)C)cc2)c2ccccc2n1	0.71
OC(COc1ccc(Br)cc1)CN1CCCC1 (stereo unspecified)	-0.51
Cc1nn(CCOc2ccccc2)c(=O)n1-c1ccccc1F	-0.66
O=C(Cc1cccc2ccccc12)NCCC1=CCCCC1	-1.35
COc1ccccc1CN(C)C(=O)C1(c2ccc(Cl)cc2)CC1	-7.43 (active)
Cc1ccc(NC(=O)COc2coc(CN3CCc4ccccc4C3)cc2=O)cc1Cl	-0.37
O=C(Nc1ccccc1Cl)/C(Cl)=C(\Cl)S(=O)c1ccccc1 (stereo unspecified)	-14.3 (active)
CC1(C)Oc2ccc3ccc(=O)oc3c2/C(=C/NCCO)C1=O	-0.79
COc1ccc(C#Cc2c(-c3ccc(OC)cc3)oc3ccc(-c4ccc5c(c4)OCO5)cc23)cc1	0.43
Cc1cccc(CN2CCC(CNC(=O)Nc3ccc(F)c(Cl)c3)CC2)c1	-4.23 (active)
Cn1c(SCC(=O)c2ccccc2)ncc(C(=O)Nc2ccc(F)cc2)c1=O	1.98
CN(c1ccc(OCC(=O)O)cc1)S(=O)(=O)c1ccc2ccccc2c1	-1.8
COc1ccc(S(=O)(=O)N2CCCCC2)cc1NC(=O)COc1ccccc1	0.95
CCN(CC(=O)Nc1cc(Cl)ccc1C)C(=O)CN1C(=O)NC2(CCCC2)C1=O	-1.31
CC(=O)N(C1=C(Cl)C(=O)c2ccccc2C1=O)c1ccc(C(=O)O)cc1	-11 (active)
CC(C)N(C(=O)c1ccc(-c2ccccc2F)cc1)C(C)C	-0.06

Structure (SMILES)	B-score
COc1cc2ccccc2cc1C(=O)Nc1ccncc1	-0.09
CCn1cc(CN2CCC(C(=O)Nc3cccc(-c4cccc(Cl)c4)c3)CC2)cn1	-6.62 (active)
COc1cccc(CC2(CO)CCCN(CC3=Cc4cc(OC)ccc4OC3)C2)c1 (stereo unspecified)	0.68
CCNC(=S)NNC(=O)C1CCN(Cc2ccccc2)CC1	-0.93
O=C(O)C1C2C=CC(C2)C1C(=O)NCc1ccccc1 (stereo unspecified)	-0.26
O=C(Nc1cccnc1)c1cc(Cl)ccc1Cl	0.72
CCN(CC)CCOC(=O)c1ccc(NC(=O)CNC(=O)c2ccccc2)cc1	0.63
CCOC(=O)N1CCN(C(=O)COc2ccc3oc4c(c3c2)CCCC4)CC1	0.58
CC(C)(C)C(=O)Cn1c(NCCO)nc2ccccc21	-0.4
CCCCCOc1ccc(CSC2=NCCN2)cc1[N+](=O)[O-]	-0.86
CC(=O)C12CC(C)=C(C)CC1CC1C3CCC4=CC(=O)CCC4(C)C3CCC12C (stereo unspecified)	0.6
O=C(NN1CCOCC1)c1cccc(F)c1	0.11
COc1ccc(CCNc2cc(N3CCN(C(=O)c4ccccc4OC)CC3)ccc2[N+](=O)[O-])cc1OC	-0.2
COc1ccc(CCNC(=S)N2CCN(S(=O)(=O)c3ccc(F)cc3)CC2)cc1	0.06
Cc1ccc2nc(N3CCN(C(=O)c4ccco4)CC3)sc2c1	-0.26
CCOc1ccc(CCNC(=O)COC(=O)c2ccc(F)c(S(=O)(=O)N3CCOCC3)c2)cc1OCC	0.3
CCCCOc1ccc(CSC(=N)N)cc1[N+](=O)[O-]	-5.22 (active)
CC(C)Oc1ccc(S(=O)(=O)N2CCOCC2)cc1NC(=O)C1CSC2(C)CCC(=O)N12 (stereo unspecified)	-0.2
OC(CNCc1ccc2c(c1)OCO2)COc1ccccc1 (stereo unspecified)	0.51
Cc1cc(C)cc(NC(=O)CSc2ccccc2)c1	0.12
COc1cc(OC)c2ccc(=O)oc2c1C(CCN1CCN(c2ccccc2)CC1)c1ccc2c(c1)OCO2 (stereo unspecified)	-0.17
Cc1ccc(NC(=S)N(CCCN2CCCC2)Cc2cccn2Cc2ccc(Cl)cc2)cc1	-8.85 (active)
NC(=O)CSc1nnc(NC(=O)c2ccc3ccccc3c2)s1	1.23
COc1ccccc1C(CNC(=O)c1cccc(NS(=O)(=O)c2ccc(Br)cc2)c1)N(C)C (stereo unspecified)	-1.8
